Drawing on ChEMBL document CHEMBL1961873, “Compounds: GSK PKIS; Assays: Nanosyn kinase panel” (2012), this text covers inhibition for 33 compounds.

Molecules are shown by their SMILES.

For one assay, the target named is Receptor tyrosine-protein kinase erbB-2 (Homo sapiens) (UniProt P04626). To be noted: at 0.1 µM.
Sequence of Receptor tyrosine-protein kinase erbB-2 (Homo sapiens) (P04626 whole entry): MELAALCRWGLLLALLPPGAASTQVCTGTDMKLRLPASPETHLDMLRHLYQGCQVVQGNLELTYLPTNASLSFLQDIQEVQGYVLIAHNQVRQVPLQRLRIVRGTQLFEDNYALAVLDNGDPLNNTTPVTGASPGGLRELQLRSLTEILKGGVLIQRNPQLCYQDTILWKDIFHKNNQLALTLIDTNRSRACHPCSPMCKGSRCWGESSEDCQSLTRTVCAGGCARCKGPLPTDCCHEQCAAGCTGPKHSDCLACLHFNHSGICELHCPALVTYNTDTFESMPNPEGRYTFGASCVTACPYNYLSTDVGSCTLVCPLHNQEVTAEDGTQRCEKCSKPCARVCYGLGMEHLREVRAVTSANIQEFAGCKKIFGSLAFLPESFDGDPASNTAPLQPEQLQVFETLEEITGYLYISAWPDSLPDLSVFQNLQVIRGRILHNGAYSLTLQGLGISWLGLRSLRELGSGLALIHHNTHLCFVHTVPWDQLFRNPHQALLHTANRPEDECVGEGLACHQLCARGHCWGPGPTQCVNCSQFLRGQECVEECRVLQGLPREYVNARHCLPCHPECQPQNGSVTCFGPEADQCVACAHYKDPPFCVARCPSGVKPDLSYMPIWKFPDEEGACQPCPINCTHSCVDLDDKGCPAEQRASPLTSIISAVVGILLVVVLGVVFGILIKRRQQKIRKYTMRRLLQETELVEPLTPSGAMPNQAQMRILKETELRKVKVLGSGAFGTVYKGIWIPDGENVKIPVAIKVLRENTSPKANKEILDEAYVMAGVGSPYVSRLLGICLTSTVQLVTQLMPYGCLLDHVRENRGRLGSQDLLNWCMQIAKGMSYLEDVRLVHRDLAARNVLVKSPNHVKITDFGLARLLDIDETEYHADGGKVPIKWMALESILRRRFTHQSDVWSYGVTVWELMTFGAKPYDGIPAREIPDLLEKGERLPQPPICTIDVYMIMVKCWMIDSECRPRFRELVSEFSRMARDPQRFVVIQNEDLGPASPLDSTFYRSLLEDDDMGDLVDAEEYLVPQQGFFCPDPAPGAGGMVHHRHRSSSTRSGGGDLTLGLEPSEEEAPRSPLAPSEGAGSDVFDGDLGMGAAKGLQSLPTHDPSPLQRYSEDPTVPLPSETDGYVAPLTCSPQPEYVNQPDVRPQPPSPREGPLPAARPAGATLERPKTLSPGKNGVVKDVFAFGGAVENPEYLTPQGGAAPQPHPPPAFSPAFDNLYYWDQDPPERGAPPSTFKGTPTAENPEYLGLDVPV
As for `CCCN(CCS(C)(=O)=O)Cc1ccc(-c2ccc3ncnc(Nc4ccc(OCc5cccc(F)c5)c(Cl)c4)c3c2)o1`, the inhibition (usually the drop in the measured response relative to a control, in per cent) stood at 19.1%.

With `Cc1ccc2c(-c3ccnc(Nc4ccccc4)n3)c(-c3ccc(F)cc3)nn2n1`, the inhibition came to 3.68%.

For the compound `Fc1ccc(-c2cc(-c3c[nH]nc3-c3ccccn3)ccn2)cc1`, the inhibition came out at 4.82%.

With `FC(F)(F)c1cccc(-c2nn3ncccc3c2-c2ccnc(Nc3ccc4c(c3)OCCO4)n2)c1`, the inhibition is 1.37%.

For the compound `N#Cc1c(NC(=O)CN2CCOCC2)sc2c1CCCC2`, the inhibition came to 2.23%.

With `c1ccc(COc2ccc(Nc3ncnc4ccc(-c5ccco5)cc34)cc2)cc1`, the inhibition was -0.16%.

In the case of `Fc1ccc(-c2nn3ccccc3c2-c2ccncc2)cc1`, the inhibition stood at 1.52%.

With `Cc1cccc(Nc2ncc(-c3ccccc3)o2)c1`, the inhibition was found to be 2.48%.

Take `COc1cc2c(cc1Nc1nc(Nc3ccsc3C(N)=O)c3cc[nH]c3n1)N(C(=O)CN(C)C)CCC2(C)C`: the inhibition came to 2.91%.

Take `c1cc(-c2cnn3nc(N4CCOCC4)ccc23)nc(NC2CC2)n1`: the inhibition was determined as 1.45%.

Consider `CC(=O)NCc1cccc(C#Cc2cncnc2Nc2ccc(OCc3cccc(F)c3)c(Cl)c2)c1`, for which the inhibition was -0.95%.

For `CC(=O)Nc1cccc(C#Cc2cncnc2Nc2ccc(OCc3cccc(F)c3)c(Cl)c2)c1`, the inhibition was 0.38%.

With `Nc1nc(-c2cccc(Cl)c2)c(-c2ccc3ncccc3n2)s1`, the inhibition worked out at 2.61%.

For the compound `COc1ccc(-c2oc3ncnc(N)c3c2-c2ccc(NC(=O)Nc3cc(C(F)(F)F)ccc3F)cc2)cc1`, the inhibition is 4.07%.

Turning to `CC(C)(CO)CNC(=O)c1ccc2c(c1)/C(=N/Nc1ccc(S(N)(=O)=O)cc1)C(=O)N2`, the inhibition is 0.9%.

`CCNC(=O)O[C@H]1CN[C@H](C#Cc2cc3ncnc(Nc4ccc(OCc5cccc(F)c5)c(Cl)c4)c3s2)C1`: the inhibition was found to be 8.63%.

As for `CCn1c(-c2nonc2N)nc2ccccc21`, the inhibition was found to be 0.88%.

Consider `COc1ccc2[nH]c3c4[nH]c5ccc(OC)cc5c4c4c(c3c2c1)C(=O)NC4=O`, for which the inhibition came to 1.76%.

For `CCn1cc(-c2ccnc3[nH]ccc23)c(-c2cccc(NC(=O)Nc3ccc(OCc4ccccc4)cc3)c2)n1`, the inhibition was 2.85%.

Turning to `Fc1ccc(-c2nn3ncccc3c2-c2ccnc(Nc3ccc4c(c3)OCCO4)n2)cc1`, the inhibition was 11%.

Turning to `CCN1CCC(CC(=O)Nc2n[nH]c3nnc(-c4cccc(F)c4F)cc23)CC1`, the inhibition worked out at 2.4%.

As to `CC(C)COC(=O)c1ccc2c(c1)/C(=C/Nc1ccc(S(N)(=O)=O)cc1)C(=O)N2`, the inhibition was -2.55%.

`COC(=O)Nc1nc2ccc(S(=O)(=O)c3ccc(NC(=O)Nc4cc(C(F)(F)F)ccc4F)cc3)cc2[nH]1`: the inhibition was determined as 0.46%.

For the compound `CCOc1ccc2c(-c3ccnc(Nc4cccc(C(F)(F)F)c4)n3)cnn2n1`, the inhibition worked out at 4.13%.

As to `COc1cccc(-n2ncc3c(N/N=C/c4ccc(F)cc4)ncnc32)c1`, the inhibition came out at 2.86%.

As to `COc1cc(Nc2nccc(Nc3ccc4c(C)n[nH]c4c3)n2)cc(OC)c1OC`, the inhibition was -1.05%.

Regarding `CC1=C(C(=O)Nc2cc(Cl)c3[nH]ncc3c2)C(c2ccc(C(F)(F)F)cc2)CC(=O)N1` (stereo unspecified), the inhibition is 2.74%.

Consider `CCn1c(-c2nonc2N)nc2c(C#CC(C)(C)O)ncc(OC3CCNCC3)c21`, for which the inhibition turned out to be 5.64%.

With `CNC(=O)c1cccc(C#Cc2cncnc2Nc2ccc(OCc3cccc(F)c3)c(Cl)c2)c1`, the inhibition is -1.06%.

For `COc1ccc(-c2cc3c(N)ncnc3o2)cc1`, the inhibition was -0.84%.

Take `COc1cc(/C=N/Nc2ncnc3[nH]ncc23)ccc1O`: the inhibition is 2.03%.

On to `COc1cc2ncn(-c3cc(OCc4ccccc4C(F)(F)F)c(C(=O)N(C)C)s3)c2cc1OC`, for which the inhibition came to 0.2%.

Take `NS(=O)(=O)c1ccc(Nc2ncc(-c3ccccc3)o2)cc1`: the inhibition was determined as 2.57%.

A further assay shares this target. To be noted: at 1 µM.
Turning to `CCCN(CCS(C)(=O)=O)Cc1ccc(-c2ccc3ncnc(Nc4ccc(OCc5cccc(F)c5)c(Cl)c4)c3c2)o1`, the inhibition came to 82.1%.

On to `Cc1ccc2c(-c3ccnc(Nc4ccccc4)n3)c(-c3ccc(F)cc3)nn2n1`, for which the inhibition worked out at 32.3%.

Consider `Fc1ccc(-c2cc(-c3c[nH]nc3-c3ccccn3)ccn2)cc1`, for which the inhibition was found to be 6.84%.

Consider `FC(F)(F)c1cccc(-c2nn3ncccc3c2-c2ccnc(Nc3ccc4c(c3)OCCO4)n2)c1`, for which the inhibition was 11.4%.

Consider `N#Cc1c(NC(=O)CN2CCOCC2)sc2c1CCCC2`, for which the inhibition stood at 4.83%.

In the case of `c1ccc(COc2ccc(Nc3ncnc4ccc(-c5ccco5)cc34)cc2)cc1`, the inhibition was found to be 20%.

As to `Fc1ccc(-c2nn3ccccc3c2-c2ccncc2)cc1`, the inhibition is 2.31%.

For `Cc1cccc(Nc2ncc(-c3ccccc3)o2)c1`, the inhibition stood at 2.62%.

On to `COc1cc2c(cc1Nc1nc(Nc3ccsc3C(N)=O)c3cc[nH]c3n1)N(C(=O)CN(C)C)CCC2(C)C`, for which the inhibition is -0.07%.

For `c1cc(-c2cnn3nc(N4CCOCC4)ccc23)nc(NC2CC2)n1`, the inhibition was 1.94%.

On to `CC(=O)NCc1cccc(C#Cc2cncnc2Nc2ccc(OCc3cccc(F)c3)c(Cl)c2)c1`, for which the inhibition was -0.83%.

Regarding `CC(=O)Nc1cccc(C#Cc2cncnc2Nc2ccc(OCc3cccc(F)c3)c(Cl)c2)c1`, the inhibition was found to be 10.5%.

With `Nc1nc(-c2cccc(Cl)c2)c(-c2ccc3ncccc3n2)s1`, the inhibition was determined as 5.7%.

Consider `COc1ccc(-c2oc3ncnc(N)c3c2-c2ccc(NC(=O)Nc3cc(C(F)(F)F)ccc3F)cc2)cc1`, for which the inhibition was 8.56%.

For the compound `CC(C)(CO)CNC(=O)c1ccc2c(c1)/C(=N/Nc1ccc(S(N)(=O)=O)cc1)C(=O)N2`, the inhibition stood at 3.86%.

Turning to `CCNC(=O)O[C@H]1CN[C@H](C#Cc2cc3ncnc(Nc4ccc(OCc5cccc(F)c5)c(Cl)c4)c3s2)C1`, the inhibition was 60.4%.

Regarding `CCn1c(-c2nonc2N)nc2ccccc21`, the inhibition was -2.17%.

With `COc1ccc2[nH]c3c4[nH]c5ccc(OC)cc5c4c4c(c3c2c1)C(=O)NC4=O`, the inhibition is 5.83%.

Consider `CCn1cc(-c2ccnc3[nH]ccc23)c(-c2cccc(NC(=O)Nc3ccc(OCc4ccccc4)cc3)c2)n1`, for which the inhibition was found to be 2.75%.

Regarding `Fc1ccc(-c2nn3ncccc3c2-c2ccnc(Nc3ccc4c(c3)OCCO4)n2)cc1`, the inhibition was found to be 41.4%.

As for `CCN1CCC(CC(=O)Nc2n[nH]c3nnc(-c4cccc(F)c4F)cc23)CC1`, the inhibition was 3.76%.

As to `CC(C)COC(=O)c1ccc2c(c1)/C(=C/Nc1ccc(S(N)(=O)=O)cc1)C(=O)N2`, the inhibition is -0.17%.

As to `COC(=O)Nc1nc2ccc(S(=O)(=O)c3ccc(NC(=O)Nc4cc(C(F)(F)F)ccc4F)cc3)cc2[nH]1`, the inhibition is -2.51%.

As for `CCOc1ccc2c(-c3ccnc(Nc4cccc(C(F)(F)F)c4)n3)cnn2n1`, the inhibition stood at 2.54%.

Regarding `COc1cccc(-n2ncc3c(N/N=C/c4ccc(F)cc4)ncnc32)c1`, the inhibition is 4.41%.

On to `COc1cc(Nc2nccc(Nc3ccc4c(C)n[nH]c4c3)n2)cc(OC)c1OC`, for which the inhibition was determined as 0.32%.

For the compound `CC1=C(C(=O)Nc2cc(Cl)c3[nH]ncc3c2)C(c2ccc(C(F)(F)F)cc2)CC(=O)N1` (stereo unspecified), the inhibition worked out at 1.78%.

As for `CCn1c(-c2nonc2N)nc2c(C#CC(C)(C)O)ncc(OC3CCNCC3)c21`, the inhibition is 3.93%.

For the compound `CNC(=O)c1cccc(C#Cc2cncnc2Nc2ccc(OCc3cccc(F)c3)c(Cl)c2)c1`, the inhibition came out at 23.7%.

For the compound `COc1ccc(-c2cc3c(N)ncnc3o2)cc1`, the inhibition worked out at 0.38%.

As to `COc1cc(/C=N/Nc2ncnc3[nH]ncc23)ccc1O`, the inhibition came out at 4.08%.

As for `COc1cc2ncn(-c3cc(OCc4ccccc4C(F)(F)F)c(C(=O)N(C)C)s3)c2cc1OC`, the inhibition is -1.05%.

Regarding `NS(=O)(=O)c1ccc(Nc2ncc(-c3ccccc3)o2)cc1`, the inhibition was found to be 2.77%.
